# Source: PubChem BioAssay
# An excerpt weighted towards active compounds, which were near 3.1% of everything screened.
# p53null 32C kill – qHTS Screen for Compounds that Selectively Target Cancer Cells with p53 Mutations: Cytotoxicity of p53 Null Cells at the Permissive Temperature; Potency, µM (doses to about 46.1 µM), without a hit: at the top dose activity change, negative = cytotoxicity, most hits filed as cytotoxic; AID 903, 2007; 0.62% of 55,000 active; H1299-neo p53 null cells, ATP luminescence, 24 h, 32C;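 note: 0% = DMSO only and -100% = full killing by 100 µM tamoxifen; nearly all actives have a fitted effect of over 55% in size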
#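 Cells lacking p53 (H1299-neo) are plated at 600 per well and allowed to settle overnight at 37C. Test compounds (up to 46 uM) are added and held 24 hours at 32C, then ATP is quantified by luminescence.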
# S16 F2sN tox – Cell viability qHTS assay in S16 Pmp22-F2sN cells | S16 Pmp22-F2sN Schwann cells viability, CellTiter-Glo, 24 h | AID 1508642, 2021 | 0.48% of 43,000 active | Potency, µM (series often up to 57.5 µM), inactives show at the highest dose activity change, negative = cytotoxicity, hits mostly cytotoxic; note: nearly all actives have a fitted effect of over 65% in size
#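 CellTiter-Glo counter-screen, qHTS, 1536-well. Cells: S16(c9) Pmp22-F2sN, 500-1,000/well in DMEM + 10% FBS. Cpd 23 nL pin transfer, 24 h, 37C/5% CO2. Read: luminescence, CCD imager.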
# p53null 39C tox – qHTS Screen for Compounds that Selectively Target Cancer Cells with p53 Mutations: Cytotoxicity of p53 Null Cells at the Nonpermissive Temperature; Potency, µM (top dose mostly 46.1 µM), for inactives: top-dose activity, negative = cell killing, most hits filed as cytotoxic; H1299 p53-null (neo) cells, 39C, ATPlite viability, 24 h; AID 904, 2007; 0.97% of 55,000 active;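 note: 0% = DMSO only and -100% = full killing by 100 µM tamoxifen; nearly all actives have a fitted effect of over 50% in size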
#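 Concentration-response (up to 46 uM) was run for 24 h at the nonpermissive 39C on H1299-p53A138V or H1299-neo cells. ATP content was measured with ATPlite luminescence. AC50 values were Hill-modeled after normalizing between DMSO and 100 uM tamoxifen killing.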
# pS6 MEF inh – Acumen qHTS Assay for Inhibitors of the mTORC1 Signaling Pathway in MEF (Tsc2-/-, p53-/-) Cells: Sytravon; Tsc2-/- p53-/- MEF, phospho-rpS6 immunofluorescence/PI, 24 h; Potency, µM (highest dose often 38.3 µM), for the others: top-dose activity change, negative = inhibition, actives largely listed as inhibitors; 0.78% of 44,000 active; AID 493208, 2011;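 note: plate controls were DMSO for no effect and rapamycin for full effect; nearly all actives have a fitted effect of over 50% in size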
#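 Tsc2-/-, p53-/- mouse embryonic fibroblasts (empty-vector line) exposed to compound 24 hrs at 37 C, fixed, immunostained for phospho-rpS6 and counterstained with propidium iodide. Acumen laser scanning gives % positive cells from Alexa 488/PI ratio, thresholded using 7.5 nM rapamycin; PI count gives viability.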
# PMP22 txn prim – Cell-based coincidence reporter assay to measure PMP22 gene transcription in S16 Pmp22-F2sN cells - Primary screen | AID 1508649, 2021 | 2% of 43,000 active | S16 Pmp22-F2sN Schwann cells (luciferase reporters placed in the Pmp22 gene), FLuc/NLuc coincidence luminescence, 24 h | Potency, µM (top dose mostly 57.5 µM), inactives show at the highest dose activity change, negative = inhibition, usual class: inhibitors; active = clear falling dose curves in both reporters; inconclusive = both reporters move, but less clearly or upward; inactive = either reporter flat; the % is the NLuc reporter signal
#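 Schwann cells carrying the coincidence reporter were exposed to library compounds for 24 h at 37C, then lysed and read for FLuc and, after quenching, NLuc luminescence on a CCD imager.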
# SKOV3 invasion – Primary qHTS assay for Inhibitors of ovarian cancer metastasis using an organotypic tumor microenvironment (TME) model. SKOV3ip1-GFP adhesion/invasion on 3D omental model, fluorescence. Potency, µM (titrated, usually from 45.8 µM), for inactives: top-dose activity change, negative = inhibition, usual class: inhibitors. 0.1% of 46,000 active;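 note: plate controls were DMSO wells for no effect and tomatine positive control wells for full effect; nearly all actives have a fitted effect of over 65% in size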
#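 Adhesion/invasion was scored as fixed GFP-labeled SKOV3ip1 cell counts (488/509 nm), normalized to DMSO and tomatine controls. Cancer cells in serum-free medium, with four compound doses (0.36-46 umol/L), sat 2 hr at RT then 16 hr at 37 C on a 48 hr fibroblast/mesothelial/ECM culture.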
# Active calls of the source: *; i = inactive; ? = inconclusive; · = no result given; [ ] = dose if it differs, or a comment. Unless noted, calls come from the whole dose curve; as a rule, active = well fitted curve in the direction sought with a large enough effect; inconclusive = small, poorly fitted or top-dose-only effect, or another doubt; inactive = no such curve, though single readings can be large; an effect the other way counts as inactive or inconclusive. Unless noted, % is set by controls: 0 for no effect and ±100 for the full control effect; potency is the fitted concentration of half-maximal effect.
SMILES,p53null 32C kill,S16 F2sN tox,p53null 39C tox,pS6 MEF inh,PMP22 txn prim,SKOV3 invasion
Cc1cccc(NCc2ccccc2OCc2ccccc2F)c1,-16%,·,·,·,·,·
CC(=O)c1ccc(NC(=O)/C=C/c2ccc(C)o2)cc1,13µM*,·,?,0%,·,i
O=S(=O)(Nc1ccc2oc3c(c2c1)CCCC3)c1cc(Cl)ccc1Cl,79%,14%,37%,1%,4%,1%
Cc1c(CCOc2ccc(C(=O)O)cc2)c2cc(Cl)ccc2n1C(c1ccccc1)c1ccccc1,·,·,·,·,·,-5%
O=S(=O)(NCCNCC=Cc1ccc(Br)cc1)c1cccc2cnccc12,·,·,·,·,·,8%
CCOC(=O)c1c(C)oc2nc(C)nc(NCCc3ccc(Cl)cc3)c12,0%,14%,-3%,?,-35%,10%
N[C@H]1CN(c2c(F)cc3c(=O)c(C(=O)O)cn(C4C[C@@H]4F)c3c2Cl)CC12CC2 (some centres not stated),·,·,·,·,·,-13%
O=C(Nc1cccc(C(F)(F)F)c1)Nc1ccc2snnc2c1,36%,?,?,-21%,9.5µM*,i
c1ccc2c(-c3cnn4cc(-c5ccc(N6CCNCC6)cc5)cnc34)ccnc2c1,·,·,·,·,·,23µM*
Fc1ccc(-n2ncc3c(N4CCC(Cc5ccccc5)CC4)ncnc32)cc1,-1%,-3%,18%,3%,0%,4%
COc1ccc(NC(=O)CCc2c(C)nn(-c3ccc(N4CCCCC4)nn3)c2C)cc1Cl,10µM*,·,?,6%,·,12%
CCC(C=C[C@@H]1OC(=O)C=C[C@H]1C)=C[C@H](C)CC=CC(C)=C[C@@H](C)C(=O)[C@@H](C)[C@H](O)[C@@H](C)CC(C)=CC(=O)O,·,·,·,·,·,-13%[1.72 µM]
CCOC(=O)Cn1c(=O)c2c(nc(N3CCOCC3)n2Cc2ccccc2)n(C)c1=O,-1%,6%,-19%,9.3µM*,-83%,i
CC(C)C(C)C=CC(C)C1CCC2C3=CC=C4CC(O)CCC4(C)C3CCC21C (configuration not stated),·,·,·,·,·,-5%
Cc1ccc(NC2=C/C(=N\S(=O)(=O)c3cccs3)c3ccccc3C2=O)c(C)c1,3.5µM*,·,3.5µM*,·,·,·
O=C(Cn1nc(C(F)(F)F)c2c1CCCC2)Nc1cccc(Cl)c1,11%,20µM*,?,-18%,?,-10%
CC(C)CCNC(=O)c1cccc(Nc2nc3ccccc3n3nnnc23)c1,-23%,20µM*,?,?,9.5µM*,?
CCOc1ccc(C(=O)Nc2ccc3c(c2)OCCO3)cc1Br,?,9%,13µM*,1%,4%,i
N#Cc1ccc(Oc2ccc3c(c2)COB3O)cc1,·,·,·,·,·,-5%
Cc1cccc(C)c1NC(=O)Cn1c(=O)n(Cc2ccc(C(=O)NCc3ccco3)cc2)c(=O)c2sccc21,?,-10%,?,?,?,-23%
COc1ccc(N2CCN(CCCNC(=O)c3ccc4nc(CCc5ccccc5)oc4c3)CC2)cc1,-18%,-28%,-20%,-18%,?,i
Cc1ccccc1CCNC(=O)c1ccc2c(c1)nc1n2CCOC1,7.9µM*,-2%,3.2µM*,0%,7%,3%
Cc1ccc(CSc2nc3ccncc3n2Cc2nc(-c3ccccc3C)oc2C)cc1,7.9µM*,?,6.3µM*,-7%,?,44%
CN1N=C(N)c2cn([C@@H]3O[C@H](COP(=O)(O)O)[C@@H](O)[C@@H]3O)c3ncnc1c23,·,·,·,·,·,2%
CCS(=O)(=O)c1ncc(Cl)c(C(=O)N(Cc2ccccc2)c2ccc(OC)cc2)n1,?,4.5µM*,?,2.6µM*,2.2µM*,?
SMILES,p53null 32C kill,S16 F2sN tox,p53null 39C tox,pS6 MEF inh,PMP22 txn prim,SKOV3 invasion
O=C(CSc1c2c(nc3ccc(Cl)cc13)CCCC2)N1CCN(c2ccc(Cl)cc2)CC1,35%,-2%,22%,1%,?,-5%
COCn1c(-c2ccc(OC)cc2)nc2ccccc21,14µM*,·,11µM*,·,·,·
COc1ccccc1-c1cc(C(=O)Nc2cc(OC)c(OC)c(OC)c2)no1,9%,?,-18%,?,3.8µM*,-26%
COc1ccccc1N1CCN(c2ncc3c(n2)CCN(Cc2ccccc2F)C3)CC1,-2%,-3%,1%,7%,0%,-2%
CN(C)c1ccc(Nc2nc3ccccc3n3nnnc23)cc1,-20%,?,?,-1%,14µM*,4%
COc1ccc(N2CCN(C(=O)c3ccc(Nc4nc5ccccc5n5nnnc45)cc3)CC2)cc1,-1%,?,-7%,0%,?,-12%
Cc1ccccc1Nc1c(-c2ccc(N3CCOCC3)cc2)nc2ccc(Cl)cn12,?,-16%,13µM*,0%,0%,2%
NC(=O)c1ccc2nc(-c3ccc(Oc4ccc(Cl)cc4)cc3)[nH]c2c1,·,·,·,·,·,20%
CCOC(=O)COc1ccc(F)cc1C(=O)c1ccn2nc(-c3ccc(C)cc3)cc2n1,·,?,·,1%,-3%,i
COc1ccc2c(c1)CC[C@H]1[C@@H]2CC[C@]2(C)[C@@H](NCCCCCCN3C(=O)C=CC3=O)CC[C@H]12,·,·,·,·,·,0%
CCOc1ccccc1NC(=O)N(Cc1ccc(F)cc1)C1CCN(CC)CC1,-13%,11%,-17%,15µM*,-10%,-9%
O=C(c1ccc(CS(=O)c2ccccc2Cl)o1)N1CCN(c2cccc(Cl)c2)CC1 (configuration not stated),-22%,-9%,?,?,?,i
Cc1ccc(C(=O)Nc2nc3ccc(S(C)(=O)=O)cc3s2)o1,13µM*,·,10µM*,·,·,·
